Measured values as given in PubChem BioAssay AID1063 (University of Pittsburgh Molecular Library Screening Center, 2008).
About 18,000 (9%) of roughly 200,000 compounds were called active. The sample holds actives, similar compounds and a random draw of the others, so the mix is not that of the screen. Unmarked numbers belong to inactive results. Rule as the data show it: active = inhibition above about 50%; inactive = the rest.

Assay: antileishmanial activity against promastigotes – primary screen (AID 1063);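 also: promastigotes grown with compound for 44 hours at 28 °C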
Settings: Leishmania major promastigotes, resazurin fluorescence viability; at 10 µM; hits give high values

Row | SMILES | inhibition
1 | S=C(NCc1ccc(Cl)cc1)NC1CCCCC1 | 57.3% (active)
2 | O=C(/C=C/c1ccccc1)Oc1coc(CSc2ncccn2)cc1=O | -7.34%
3 | CCC1CCCCN1CCCNC(=O)c1cc2c(Cl)nc3ccccc3c2s1 (stereo not drawn) | 100% (active)
4 | O=c1[nH]c(CN2CCOCC2)nc2scc(-c3ccccc3)c12 | -8.93%
5 | Cc1ncoc1C(=O)NCCC(c1ccccc1)c1ccccc1 | 1.37%
6 | CCOc1ccc2nc(NCCNC(=O)C(C)(C)C)c(C)cc2c1 | 5.84%
7 | Cc1n[nH]c(=O)n1-c1ccc(C(C)C)cc1 | -3.84%
8 | COc1ccc(C[C@H]2CN3C(=NC[C@H]3C)N2CCNC(=O)CCC2CCCCC2)cc1 | 31.8%
9 | S=C(NC1CCCCC1)NN1CCOCC1 | -1.39%
10 | CCN1CCN(Cc2c(O)ccc3c(=O)c(-c4ccc(OC)c(OC)c4)c(C(F)(F)F)oc23)CC1 | 99.8% (active)
11 | Cc1[nH]n(-c2ccccc2)c(=O)c1/C=N/NC(=O)c1ccoc1C | 96.8% (active)
12 | CC(C)(C)NC(=O)NC(=O)COC(=O)Cc1c(F)cccc1Cl | 2.42%
13 | COCCNC(=O)/C(C#N)=C/c1cccc(OCc2ccccc2)c1 | 47%
14 | CC(=O)C1=C(O)C(=O)N(c2cccnc2)C1c1ccc([N+](=O)[O-])cc1 (stereo not drawn) | -4.89%
15 | CCOc1ccc(S(=O)(=O)Nc2ccncc2)c(C)c1C | -6%
16 | O=C(CSc1c2c(nc3ccc(Cl)cc13)CCCC2)NCc1ccco1 | 39.9%
17 | Cc1nc(SCc2ccc(F)cc2)c([N+](=O)[O-])[nH]1 | -7.82%
18 | COc1cc(S(=O)(=O)N2CCOCC2)ccc1NC(=O)COc1ccc(N(C)S(=O)(=O)c2ccc(C)cc2)cc1 | 94% (active)
19 | CCOC(=O)CNC(=O)N1c2ccccc2Sc2ccccc21 | 3.23%
20 | COCCNC(=O)NC(=O)COC(=O)C1(c2ccc(Cl)cc2)CC1 | -5.98%
21 | Cc1csc(NC(=O)Nc2ccccc2[N+](=O)[O-])n1 | 4.81%
22 | CS(=O)(=O)N(Cc1ccc(Cl)cc1)c1ccc(C(=O)NCCSCc2ccco2)cc1 | 53.3% (active)
23 | Cc1ccc(OCc2n[nH]c(=S)n2-c2ccccc2)cc1 | 0.68%
24 | Cc1ccc(S(=O)(=O)N2CCN(Cc3cccc(C)c3O)CC2)cc1 | -1.84%
25 | COc1ccc(C2=NN(C(=O)c3cccnc3)C(c3ccccc3)C2)cc1 (stereo not drawn) | 5.17%
26 | O=C(CSc1ccc(C(F)(F)F)cc1[N+](=O)[O-])NCCOc1ccccc1 | -4.83%
27 | CCCc1cc(=O)[nH]c(SCC(=O)OCc2ccccc2)n1 | 1.09%
28 | COc1ccc(C(c2nnnn2C2CCCCC2)N2CCN(c3ccccc3F)CC2)cc1 (stereo not drawn) | 96.8% (active)
